Rows were chosen to be rich in hits. Some 19% of all compounds tested hit in one or more screens of this group.
DT40 TDP1 no CPT = qHTS for Inhibitors of human tyrosyl-DNA phosphodiesterase 1 (TDP1): qHTS in cells in absence of CPT; DT40 Tdp1-/- hTDP1 cells, no CPT, ATP luminescence, 48 h; actives 15% (n = 420,000); Potency, µM (highest dose often 46.2 µM), for inactives: at the top dose activity change, negative = growth inhibition, usual class: inhibitors; also: potency is read from the fitted curve at half-maximal effect; % is scaled to controls: 0 for no effect and ±100 for the full control effect; nearly all actives have a fitted effect of over 55% in size
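Seeded 400 DT40-hTDP1 cells/well (vehicle DMSO, no 20 nM CPT); pinned compounds; ≥48 hr at 37 °C; CellTiter-Glo luminescence as viability measure.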
TGFb SMAD3 inh = blocks TGF-b signaling | HepG2 CAGA-GFP TGF-b/SMAD3 reporter, GFP fluorescence, 18 h; TGF-beta stimulated, 500 pg/mL final | Potency, µM (series often up to 46.1 µM), inactives show top-dose activity, negative = inhibition, most hits filed as inhibitors | actives 1.2% (n = 410,000) | AID 588855; also: potency is read from the fitted curve at half-maximal effect; % is scaled to controls: 0 for no effect and ±100 for the full control effect; nearly all actives have a fitted effect of over 65% in size
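Inhibition was scored as loss of TGF-beta-induced (500 pg/mL final, 18 hours, 37 degrees C) GFP in HEPG2 cells carrying a CAGA-GFP reporter, in DMEM with 1% FBS. Well GFP was summed per cell; Activity was normalised to unstimulated and stimulated DMSO wells, then concentration-response fitting.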
IL-1B inflam inh = inflammasome signaling inhibition, IL-1 beta readout; THP-1 LPS/ATP IL-1B secretion, AlphaLISA, 16 h; stronger effect = lower value; activity change, % at 57.5 µM; actives 4.7% (n = 360,000); in the data active = activity change below about -50%; inconclusive = mostly about -30% to -49%; also: % is scaled to controls: 0 for no effect and ±100 for the full control effect
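THP-1 cells pretreated 1 hr with compounds (up to 57.5 uM final), then stimulated with LPS (250 ng/mL final) plus ATP (1.25 mM final); secreted IL-1B measured by AlphaLISA after 16 hr, decreased signal indicating inhibition.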
HepG2 tox = kills HepG2 cells in TGF-b inhibitor counter-screen | Potency, µM (doses to about 46.1 µM), for the others: top-dose activity change, negative = cytotoxicity, usual class: cytotoxic | HepG2 CAGA-GFP viability, ATP luminescence, 18 h | actives 0.76% (n = 410,000); also: potency is read from the fitted curve at half-maximal effect
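CellTiter-Glo luminescence gave cytotoxicity after 18 hours at 37 degrees C. The cells were HepG2 CAGA-GFP in 1% FBS DMEM, stimulated with 500 pg/mL TGF-beta after compound addition. %Activity was normalised to no-cell wells (complete cell-killing) and DMSO (no toxicity), and curves were fitted and classified.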
ASM inhibitor = inhibitors of human secretory acid sphingomyelinase. placental ASM, HMU-PC fluorogenic substrate, 60 min. Potency, µM (series often up to 57.5 µM), inactives show top-dose activity change, negative = inhibition, most hits filed as inhibitors. P17405. actives 0.006% (n = 340,000); also: potency is read from the fitted curve at half-maximal effect
Target sequence (P17405 47-631 limits assumed): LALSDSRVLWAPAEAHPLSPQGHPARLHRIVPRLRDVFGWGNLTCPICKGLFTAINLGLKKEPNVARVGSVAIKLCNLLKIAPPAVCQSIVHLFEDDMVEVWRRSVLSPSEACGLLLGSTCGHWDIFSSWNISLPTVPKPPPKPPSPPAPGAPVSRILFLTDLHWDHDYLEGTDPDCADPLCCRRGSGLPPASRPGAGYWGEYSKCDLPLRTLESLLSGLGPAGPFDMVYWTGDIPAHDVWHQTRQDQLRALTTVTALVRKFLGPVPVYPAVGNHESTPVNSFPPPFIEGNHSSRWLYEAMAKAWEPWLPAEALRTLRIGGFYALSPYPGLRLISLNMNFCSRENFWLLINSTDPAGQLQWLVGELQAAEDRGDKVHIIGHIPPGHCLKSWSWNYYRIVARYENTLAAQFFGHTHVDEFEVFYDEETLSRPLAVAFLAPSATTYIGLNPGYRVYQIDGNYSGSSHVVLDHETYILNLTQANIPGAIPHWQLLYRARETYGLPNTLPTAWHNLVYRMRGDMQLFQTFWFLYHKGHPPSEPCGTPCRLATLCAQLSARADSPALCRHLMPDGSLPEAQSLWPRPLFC
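qHTS format. ASM enzyme prepared from human placenta hydrolyses the fluorogenic substrate HMU-PC0 (9 uM final) over 60 min at 37 °C after a 10 min compound preincubation.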
DT40 TDP1 CPT = growth inhibition of DT40 Tdp1-/-;hTDP1 cells with camptothecin (screen for TDP1 inhibitors); actives 12% (n = 420,000); Potency, µM (top dose mostly 46.2 µM), for inactives: at the highest dose activity change, negative = growth inhibition, actives largely listed as inhibitors; chicken DT40 Tdp1-/-;hTDP1 cells + 20 nM CPT, ATP luminescence, 48 h; also: potency is read from the fitted curve at half-maximal effect; % is scaled to controls: 0 for no effect and ±100 for the full control effect; nearly all actives have a fitted effect of over 55% in size
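Cell growth measured by CellTiter-Glo luminescence after a minimum 48 h, 37 C compound exposure with 20 nM CPT in Tdp1-knockout DT40 cells stably expressing hTDP1, seeded 400/well; qHTS titration format.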
Active calls of the source: *; ? = inconclusive; . = not tested or not shown; ! = not active in a repeat. Unless noted, calls follow the shape of the dose curve; as a rule, active = well fitted curve in the direction sought with a large enough effect; inconclusive = small, poorly fitted or top-dose-only effect, or another doubt; inactive = no such curve, though single readings can be large; an effect the other way counts as inactive or inconclusive.

SMILES	DT40 TDP1 no CPT	TGFb SMAD3 inh	IL-1B inflam inh	HepG2 tox	ASM inhibitor	DT40 TDP1 CPT
O=C(O)CCSc1ncnc2sc(-c3ccccc3)cc12	2%	16%	8	-16%	13%	-19%
CCOC(=O)c1ccc(N2C(=O)CC(N(Cc3ccc4c(c3)OCO4)C(=O)Nc3ccccc3)C2=O)cc1 (stereo not drawn)	?	-9%	0	-38%	-15%	?
Cc1oc(-c2ccccc2Cl)nc1CSCC(=O)N1CCCC1	13µM*	4%	-21	-47%	-1%	?
CC(OC(=O)CSCC(=O)Nc1ccc(Cl)cc1)C(=O)N(C)Cc1ccccc1 (stereo not drawn)	?	-3%	-5	-2%	-4%	?
COc1cc(C2C3=C(COC3=O)Oc3cc4c(cc32)OCO4)cc(OC)c1OC(C)=O (stereo not drawn)	0.65µM*	?	19	-2%	1%	0.65µM*
O=C(CCc1nnc2n(Cc3ccccc3)c(=O)c3ccccc3n12)NCCN1CCOCC1	?	14%	-18	-11%	-3%	?
CC(=O)c1cccc(NC(=O)c2ccc(S(=O)(=O)N3CCCC3)cc2)c1	?	2%	-1	-2%	1%	0%
COc1cc(C2C3=C(COC3=O)Oc3cc4c(cc32)OCO4)ccc1OC(C)=O (stereo not drawn)	1.8µM*	-10%	22	0%	-4%	1.6µM*
Cc1ccccc1Nc1c(-c2ccccn2)nc2c(C)cccn12	?	-19%	-12	-18%	2%	?
COc1ccc(C2C(C(=O)c3ccccc3)=C(C)Nc3nc4ccccc4n32)cc1OC (stereo not drawn)	15µM*	1%	0	-7%	-5%	?
CCCCc1c(Cc2ccccc2)ncn1CCc1ccccc1OC	5.2µM*	.	-58*	.	.	2.9µM*
Cc1ccccc1NC(=O)N1CCc2cc(S(=O)(=O)N3CCC(C)CC3)ccc21	-21%	.	.	3%	.	-19%
O=C(c1ccc(F)cc1)N1CCN2C(=O)c3ccccc3C12c1ccc(Cl)cc1 (stereo not drawn)	?	-4%	-26	-14%	-3%	?
CC1=Nc2cc(C(=O)NCCCN3CCOCC3)ccc2Sc2c(C)ccc(C)c21	?	?	-73*	-30%	-3%	?
CCOC(=O)c1cc(-c2ccccc2)n(CC(=O)Nc2ccccc2OCC)c1C	9.2µM*	1%	.	-5%	.	-81%
O=C(O)c1ccc(N/N=C/c2cn(Cc3ccccc3F)c3ccccc23)cc1	-1%	11µM*	0	-21%	144%	-8%
O=C(c1[nH]c(C(F)(F)F)nc1-c1ccccc1)N1CCc2c([nH]c3ccccc23)C1	5.8µM*	-13%	56	-21%	.	5.8µM*
CCCCCCCCCCCCCCCC[n+]1ccc(/C=C/c2c[nH]c3ccccc23)c2ccccc21	14µM*	?	.	-46%	.	5µM*
CCOc1ccc(CNc2ccc(N3CCCC3)cc2)cc1	8.2µM*	?	4	-32%	1%	9.2µM*
CC[C@]12C(=O)N(C)C[C@H]([C@@H]3C(=O)N(Cc4ccccc4)C(=O)[C@@H]31)N2C(=O)c1ccccc1	14%	0%	19	4%	3%	-3%
CCc1ccc(S(=O)(=O)ON2C(=O)c3ccccc3C2=O)cc1	12µM*	?	-28	-3%	-1%	7.3µM*
CCC(NS(=O)(=O)c1cn(C)nc1C)c1ccccc1 (stereo not drawn)	-4%	-27%	15	6%	0%	1%
Cc1cc(NC(=O)Nc2cc(Cl)ccc2C)no1	-7%	3%	31	-53%	3%	-22%
CC1(C)C(=O)OC(/C=C\c2ccccc2)C(C)(C)C1=O (stereo not drawn)	-17%	-2%	-7	-12%	-3%	0%
O=C(Nc1ccc(Cl)cn1)c1cccc(F)c1	4.6µM*	4%	11	-38%	0%	7.3µM*
